Screening results (PubChem BioAssay)
Only some compounds are listed: those with a hit (about 7% of all), similar ones and a draw of the others.
ADAM17 inh: inhibits human ADAM17; P78536; recombinant ADAM17, EDANS/DABCYL FRET peptide cleavage; inhibition, % at 6.95 µM; 370,000 compounds, 0.83% hits; AID 720648;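 active = inhibition above the mean of compounds lying between control limits plus 3 SD, set per campaign, cut at about 8.5% in these data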;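 note: 0% = DMSO-only wells as the low control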
AHR activator: activates the human aryl hydrocarbon receptor. P35869. AHR-responsive luciferase reporter cells, luminescence. activation, % at 5 µM. 320,000 compounds, 2.5% hits; in the data active = activation above about 47%;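 note: 0% = vehicle wells and 100% = reference agonist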
Target sequence (P35869 whole entry, looked up): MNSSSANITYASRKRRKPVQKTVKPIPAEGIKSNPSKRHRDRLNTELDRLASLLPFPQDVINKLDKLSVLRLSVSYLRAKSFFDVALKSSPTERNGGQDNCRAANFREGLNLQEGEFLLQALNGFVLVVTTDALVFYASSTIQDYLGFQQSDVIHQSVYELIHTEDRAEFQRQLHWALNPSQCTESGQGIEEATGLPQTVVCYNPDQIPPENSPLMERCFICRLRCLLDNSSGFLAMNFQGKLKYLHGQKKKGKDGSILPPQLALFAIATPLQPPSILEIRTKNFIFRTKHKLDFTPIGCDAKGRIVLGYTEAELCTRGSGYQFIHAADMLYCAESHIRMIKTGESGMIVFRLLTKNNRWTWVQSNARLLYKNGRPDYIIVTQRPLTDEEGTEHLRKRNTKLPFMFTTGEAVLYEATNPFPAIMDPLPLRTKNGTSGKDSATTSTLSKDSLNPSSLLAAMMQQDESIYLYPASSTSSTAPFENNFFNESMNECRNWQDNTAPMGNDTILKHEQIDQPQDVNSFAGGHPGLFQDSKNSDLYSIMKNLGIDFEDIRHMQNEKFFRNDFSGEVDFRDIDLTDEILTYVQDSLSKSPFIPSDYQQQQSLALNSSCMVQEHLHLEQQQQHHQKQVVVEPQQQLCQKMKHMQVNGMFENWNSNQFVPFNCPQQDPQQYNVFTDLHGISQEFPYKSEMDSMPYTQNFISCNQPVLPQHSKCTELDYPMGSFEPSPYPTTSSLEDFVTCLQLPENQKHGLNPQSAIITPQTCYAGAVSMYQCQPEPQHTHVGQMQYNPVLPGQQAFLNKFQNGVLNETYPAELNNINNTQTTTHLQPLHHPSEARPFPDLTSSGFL
rCAG binder: r(CAG) repeat RNA binding | inhibition, % at 3 µM | AID 651821 | TO-PRO-1 dye displacement fluorescence | 370,000 compounds, 1.3% hits;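 active = inhibition above the plate cutoff, the mean of all test compounds on that plate plus 3 SD, cut at about 35% in these data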;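 note: 0% = DMSO alone and 100% = 100 µM mitoxantrone as full dye displacement; higher means more dye released from RNA so lower well fluorescence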
GRIN3A LBD mod: modulates the human NR3A ligand-binding domain. NR3A LBD differential scanning fluorimetry, Tm shift; 0% = protein alone, 100% = glycine-bound protein. Tm shift relative to glycine control, % at 25 µM. 340,000 compounds, 2.5% hits. AID 1259313;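 active = melting temperature shift of at least 10% of the positive control shift, at one fixed dose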
proKLK7 act: proKLK7 (human) activation, primary screen; P49862; purified proKLK7, EDANS-DABCYL substrate fluorescence; 100% is mature enzyme control, 0% vehicle; activation, % at 7 µM; 370,000 compounds, 0.9% hits;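 active = activation above the mean of all tested compounds plus 3 SD, computed per campaign excluding outliers beyond control limits, cut at about 13% in these data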
ADAM10 inh: inhibits human ADAM10 | O14672 | recombinant ADAM10, EDANS/DABCYL FRET peptide cleavage, 3 h | inhibition, % at 7 µM | 370,000 compounds, 0.62% hits;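 active = inhibition above a per-campaign cutoff equal to the mean of compounds falling between control-based bounds plus 3 SD, cut at about 20% in these data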;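 note: 0% = DMSO wells while the 100% control is not disclosed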
Active calls of the source: *.

For FC(F)(F)c1nc2ccccc2c2nc3ccccc3n12 the results were ADAM17 inh -39, AHR activator 50*, rCAG binder 3, GRIN3A LBD mod -1, proKLK7 act 1 and ADAM10 inh -126.
`Cc1ccc(-n2nc(C)c3c2OC(N)=C(C#N)C3c2ccoc2)cc1` (stereo not drawn) gave ADAM17 inh 3, AHR activator 51*, rCAG binder 8, GRIN3A LBD mod 2, proKLK7 act 0 and ADAM10 inh -12.
`CCn1c(COc2ccc(C)cc2)nnc1SCc1cccc(C(F)(F)F)c1` gave ADAM17 inh 7, rCAG binder -4, proKLK7 act 0 and ADAM10 inh 9.
Screening CN(C)c1ccc(/C=C/C(=O)c2ccc(O)cc2)cc1 returned ADAM17 inh 7, rCAG binder 4, GRIN3A LBD mod 12*, proKLK7 act -1 and ADAM10 inh -3.
For CN1C(=O)C[C@@](C#N)(C(=O)NCc2ccc3c(c2)OCO3)[C@H]1c1ccccc1 the results were ADAM17 inh 4, rCAG binder -1, proKLK7 act 0 and ADAM10 inh 5.
For Cc1c(Cl)cccc1NC(=O)Nc1ccc(C(N)=O)cc1 the results were ADAM17 inh -7, AHR activator -2, rCAG binder 1, GRIN3A LBD mod 11*, proKLK7 act 0 and ADAM10 inh -11.
Screening CSc1cccc(NC(=O)/C=C/c2ccccc2)c1 returned ADAM17 inh 4, AHR activator 16, rCAG binder 5, GRIN3A LBD mod 17*, proKLK7 act -1 and ADAM10 inh 10.
For CCC(=O)Nc1nn(C)c2nc3c(C)cccc3cc12 the results were ADAM17 inh -21, AHR activator 1, rCAG binder 0, GRIN3A LBD mod -1, proKLK7 act 3 and ADAM10 inh -67.
CCN1C(=O)N[C@H]2C[C@@H](c3ccccc3)[C@@H](C)[C@@H](C(=O)N3CCCC3)C[C@H]21 was read as ADAM17 inh -2, rCAG binder 0, proKLK7 act -1 and ADAM10 inh -5.
Screening O=C(Nc1ccccc1Cl)Nc1cccnc1Cl returned ADAM17 inh 1, AHR activator 7, rCAG binder 0, GRIN3A LBD mod 19*, proKLK7 act 0 and ADAM10 inh 0.
`Cc1onc(-c2c(F)cccc2Cl)c1C(O)c1ccc(F)cc1` (stereo not drawn) gave ADAM17 inh 0, AHR activator 0, rCAG binder -3, GRIN3A LBD mod 11*, proKLK7 act 0 and ADAM10 inh 7.
For c1ccc([C@H]2CN3C(=N2)Sc2ccccc23)cc1 the results were ADAM17 inh 5, AHR activator 72*, rCAG binder 8, GRIN3A LBD mod 7, proKLK7 act 0 and ADAM10 inh 10.
Screening CC(=O)NN1C(=O)c2ccccc2NC1c1ccc(N(C)C)cc1 (stereo not drawn) returned ADAM17 inh -434, AHR activator 2, rCAG binder 1, GRIN3A LBD mod 0, proKLK7 act 8 and ADAM10 inh inactive.
CC(=O)c1c(C)[nH]c(C(=O)CN2C(=O)NC(C)(c3ccc4c(c3)OCCO4)C2=O)c1C (stereo not drawn) was read as ADAM17 inh -3, AHR activator 0, rCAG binder -1, GRIN3A LBD mod 32*, proKLK7 act 0 and ADAM10 inh -1.
For COc1ccccc1NC(=O)c1cccnc1 the results were ADAM17 inh -2, AHR activator 68*, rCAG binder 1, GRIN3A LBD mod 2, proKLK7 act 0 and ADAM10 inh 0.
For CC(C)CN(/C=N/c1sc2c(c1C#N)CCCCC2)CC(C)C the results were ADAM17 inh -2, AHR activator 10, rCAG binder 1, GRIN3A LBD mod 2, proKLK7 act 0 and ADAM10 inh 1.
Cc1cc(-c2ccccc2)n[nH]1 was read as ADAM17 inh 1, AHR activator 4, rCAG binder -1, GRIN3A LBD mod 0, proKLK7 act -1 and ADAM10 inh -8.
`FC(F)(F)c1cccc(N2CCN(C(=S)Nc3nccc4ccccc34)CC2)c1` gave ADAM17 inh -10 and ADAM10 inh -22.
`COc1ccc(C(=O)Nc2nnc(S(=O)(=O)N(C)Cc3ccccc3)s2)cc1` gave ADAM17 inh 3, AHR activator 2, rCAG binder 5, GRIN3A LBD mod -7, proKLK7 act 0 and ADAM10 inh -5.
For COc1ccc(N=c2ssnc2Cl)cc1 the results were AHR activator 18 and GRIN3A LBD mod 22*.
`CCNC(=O)N(C)[C@H]1C[C@H]2c3[nH]c4c(-c5cccc(C)c5)cccc4c3CCN2C[C@H]1[C@H](C)O` gave ADAM17 inh -20, rCAG binder 6, proKLK7 act 0 and ADAM10 inh -59.
For Cc1cccc(Nc2nc(N)c([N+](=O)[O-])c(N3CCCC(C)C3)n2)c1 (stereo not drawn) the results were ADAM17 inh 9.0*, AHR activator 1, rCAG binder 4, GRIN3A LBD mod 0, proKLK7 act 0 and ADAM10 inh 17.
`CCOC(=O)c1sc(NC(=O)c2cccc(S(=O)(=O)N3CCc4ccccc43)c2)c(C#N)c1C` gave ADAM17 inh -2, AHR activator 8, rCAG binder 26, GRIN3A LBD mod 21*, proKLK7 act 1 and ADAM10 inh 6.
`COc1ccc(OC)c(/C=N/NC(=O)c2cc3c(OC)cc(OC)cc3[nH]2)c1` gave ADAM17 inh -34, AHR activator 56*, rCAG binder 15, GRIN3A LBD mod 3, proKLK7 act -3 and ADAM10 inh -87.
`O=C(NCc1cccs1)C1CCC(CNS(=O)(=O)c2ccc(Br)s2)CC1` (stereo not drawn) gave ADAM17 inh -1, AHR activator 1, rCAG binder -3, GRIN3A LBD mod 0, proKLK7 act 0 and ADAM10 inh -3.
For Cc1cccc(S(=O)(=O)N/N=c2\sc3ccccc3n2C)c1 the results were ADAM17 inh -1, AHR activator 66*, rCAG binder 0, GRIN3A LBD mod -2, proKLK7 act 0 and ADAM10 inh 7.
Screening Cc1cc(Nc2ncc(Cl)cc2Cl)n[nH]1 returned ADAM17 inh 0, AHR activator 54*, rCAG binder -2, GRIN3A LBD mod 0, proKLK7 act 0 and ADAM10 inh -4.
COc1ccc(NS(=O)(=O)c2cc(NC(=O)c3ccccc3F)ccc2N2CCCC2)cc1 was read as ADAM17 inh 8, AHR activator 21, rCAG binder 7, GRIN3A LBD mod -4, proKLK7 act 0 and ADAM10 inh 16.
